According to the supplement of paper PMC6555819:

Legend:
Test in all cases: PBM binding z-score (relative to random genomic background probes); higher = stronger binding; sequences stand for … in GC…GCGATTGACAGCGTAGAATGAAGG
[1] = test system: FXR:RXRa (NR concentration 270 nM, RXRa partner concentration 90 nM)
How it was run: (§1)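 The probes on custom Agilent 4×180K protein-binding microarrays were double-stranded, with 34-nt variable regions bearing direct-repeat seeds, single-nucleotide variants, half-site ablations and random human genomic background sequences. Incubation lasted 1 h with ligand-free nuclear receptor dimers in PBS pH 7.4, 2% milk, 0.02% Triton X-100, 1 mM DTT, 0.2 mg/mL BSA and 0.4 mg/ml salmon testes DNA. Antibodies against each partner (one per run) detected bound dimers, and fluorescence scans were regression-normalized. Binding z-scores take the random background probes as reference.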

[2] = test system: LXRa:RXRa (NR concentration 270 nM, RXRa partner concentration 90 nM)
How it was run: as §1

[3] = test system: LXRa homodimer (NR concentration 270 nM)
How it was run: as §1

[4] = test system: LXRb:RXRa (NR concentration 270 nM, RXRa partner concentration 90 nM)
How it was run: as §1

[5] = test system: LXRb homodimer (NR concentration 270 nM)
How it was run: as §1

[6] = test system: PPARa:RXRa (NR concentration 270 nM, RXRa partner concentration 90 nM)
How it was run: as §1

[7] = test system: PPARg:RXRa (NR concentration 180 nM, RXRa partner concentration 90 nM)
How it was run: as §1

[8] = test system: PPARg:RXRa 270nM:90nM, anti-RXR (NR concentration 270 nM, RXRa partner concentration 90 nM)
How it was run: as §1

[9] = test system: PPARg:RXRa 30nM:10nM, anti-RXR (NR concentration 30 nM, RXRa partner concentration 10 nM)
How it was run: as §1

[10] = test system: PPARg:RXRa 90nM:30nM, anti-RXR (NR concentration 90 nM, RXRa partner concentration 30 nM)
How it was run: as §1

| Sequence | PBM binding z-score [1] | PBM binding z-score [2] | PBM binding z-score [3] | PBM binding z-score [4] | PBM binding z-score [5] | PBM binding z-score [6] | PBM binding z-score [7] | PBM binding z-score [8] | PBM binding z-score [9] | PBM binding z-score [10] |
| --- | --- | --- | --- | --- | --- | --- | --- | --- | --- | --- |
| GTTTACGGGTCAAAGGTTATAGCATGAATAGAAT | 6.92 | 5.94 | 0.633 | 6 | 0.401 | 6.92 | 11.3 | 9.13 | 9.06 | 10.1 |
| CGTCCAAGGGCAAAGGTCAGTGAAGAGATGACGG | 4.46 | 4.17 | 0.705 | 3.56 | -0.199 | 5.39 | 8.11 | 7.1 | 5.37 | 7.34 |
| CAAACTACGTCACAGAGGTCAAAGTCCGTGCGTA | 4.81 | 5.44 | 5.72 | 5.02 | 1.87 | 5.12 | 3.52 | 4.59 | 1.9 | 3.91 |
| TCTCGGAGGACACGAACGGTCAGAGCTCGACATC | 0.632 | 0.398 | 0.0467 | -0.277 | -0.841 | 0.0396 | 0.0784 | 0.624 | 1.74 | 0.89 |
| CGTCAAAGTTCAACAAAGGTAACGTAAAGCACGC | 7.15 | 6.13 | 3.38 | 3.9 | 1.98 | 4.83 | 5.08 | 5.42 | 2.27 | 4.23 |
| TGTCAAAGTTCAAAGGTAACATAAGTATCCACAC | 7.47 | 6.45 | 4.6 | 5.05 | 2.12 | 6.03 | 8.82 | 7.65 | 5.46 | 7.34 |
| CGTCAAAGTTCAAGGTAACGTCACAGAAAGCAGC | 6.25 | 5.64 | 2.77 | 3.46 | 1.24 | 4.71 | 4.58 | 5.27 | 2.34 | 4.03 |
| GCGACTGGGGCATCAGCATGTTACCATAACTTAA | -0.56 | -0.551 | -0.462 | 0.363 | -0.493 | 0.258 | 0.836 | 0.643 | -0.13 | -0.0118 |
| CCTTACGGGTCACTCCAGGTTATAGCCTCGGAGT | 4.87 | 7.57 | 1.87 | 5.01 | 0.105 | 4.56 | 3.61 | 3.83 | 1.17 | 2.46 |
| TCTTGTAGATCAACAGGAGGTTAAGAACGATCGA | 0.185 | 0.857 | 0.191 | 0.748 | -0.245 | 1.36 | 0.136 | 1.3 | 2.75 | 1.81 |
| CATACAGGGGCAGCTAGGCCAGAGTAGGGACGGC | -0.362 | -0.459 | -0.661 | -0.557 | -0.608 | -0.483 | 0.23 | -0.457 | -0.311 | -0.744 |
| TCGAGTAGGTTACCAATGGGCCATTCAGCTTTCT | 0.506 | 1.7 | -0.585 | 0.464 | -1.18 | 1.09 | 0.383 | 1.13 | 0.927 | 1.04 |
| AGAACGAGGGCACGCTGAGTTGATAGAAGAGTAG | 0.553 | 0.362 | -0.441 | 0.106 | -0.925 | 2.09 | 2.05 | 1.54 | 0.398 | 1.11 |
| ACAGACAGGTGAGTGAAGGTAACTCCGCTGGACG | 0.216 | -0.067 | -0.195 | -0.498 | -0.566 | 0.0372 | 0.503 | -0.251 | 0.0064 | -0.389 |
| TCAAACAGGTGAAGGTAACTCAGGTACGCAGTCG | 1.02 | 1.85 | 0.0857 | 1.22 | -0.218 | 1.61 | 0.959 | 2.43 | 4.26 | 3.48 |
| CGATCGAGGGCATGAGTTGATAGCAAATGCCGAT | 0.233 | -0.0163 | -0.798 | -0.0334 | -1.04 | 1.22 | 1.17 | 1.29 | -0.0363 | 0.755 |
| ATCTCTAGGCAAAGTTCAGTGAAAGATCGATAGA | 0.723 | 1.38 | 0.839 | 0.819 | 0.16 | 1.95 | 2.49 | 3.78 | 1.93 | 3.67 |
| ATCGAAAGGTCGAGGCGAGTATAGAGAAAGGGAA | 3.71 | 3.01 | -0.542 | 2.24 | 0.308 | 4.47 | 2.71 | 2.86 | 0.749 | 1.52 |
| CCTCCTGGGCCATCAGGTCATTGATATCAACGTT | 1.24 | 0.991 | 0.788 | 1.31 | 0.0311 | 1.73 | 0.38 | 1.29 | -0.255 | 0.67 |
| CCTAGCAGGCCAATCAGGGTCACTCAAGGCTTGA | 2.6 | 3.39 | -0.0064 | 3.03 | -0.752 | 3.63 | 0.949 | 1.33 | -0.454 | 0.361 |
| ACTATTAGTTGAGACGAGGCCAACCGATAGGTTG | 0.859 | 0.188 | 0.0694 | -0.0266 | 0.238 | 0.13 | 0.24 | -0.0513 | -0.341 | -0.176 |
| CCGACTGGGGCAGAAAGGTTACCACACCATCCGG | 0.286 | 0.428 | 0.0458 | 0.833 | -1.17 | 2.21 | 1.74 | 2.66 | 0.555 | 2.13 |
| CCTAGCAGGCCAATCTGGGTCGCTCAAGGCTTGA | 0.866 | 0.838 | -0.942 | 0.983 | -1.1 | 2.39 | 0.206 | 0.917 | -0.999 | 0.104 |
| CGAACTAGGTCATCCAGGACAGTGTATACATTGA | 4.45 | 2.66 | 0.861 | 2.24 | 0.0566 | 4.61 | 7.47 | 6.1 | 3.25 | 5.65 |
